# Laboratory results: PubChem BioAssay (NCATS)
# Records with an inconclusive call do not appear. A number with no mark means an inactive call. Activity calls are given as the source filed them. Calls follow the shape of the dose curve; as a rule, active = well fitted cell-killing curve with a large enough effect; inconclusive = small, poorly fitted or top-dose-only effect, or effect the other way; inactive = flat fitted curve, though single readings scatter.
# Experiment: qHTS of pediatric cancer cell lines to identify multiple opportunities for drug repurposing: Confirmatory screen for control Hh wild type fibroblast cells (AID 1347121); also: nearly all actives have a fitted effect of over 70% in size
# Settings: viability qHTS; series mostly up to 45.9 µM; activity, negative = cytotoxic: at the top concentration
# Text: Drug repurposing or repositioning has been offered as a strategy for drug development in oncology programs. This approach has special potential for childhood cancers and other rare or orphan diseases, where the expected return on new drug development has been a disincentive to pharmaceuticals.
# In this project we exploit the poly-pharmacology of drugs to discover new indications via phenotypic screening of a panel of 19 well-characterized cell lines derived from solid tumors seen in children and adolescents. The goal is to identify approved drugs with previously unrecognized anticancer properties that has the potential to reveal new mechanisms and biological processes involved in carcinogenesis or drug resistance. We employed a titration-based paradigm (quantitative high-throughput screening or qHTS), where all compounds were tested at multiple concentrations for their effect on cell viability. Concentration-response curves (CRCs) were derived directly from the primary screen, and both potency and efficacy values were used to identify compounds with robust bioactivity profiles. We screened the NIH Chemical Genomics Center (NCGC) Pharmaceutical Collection (NPC) and Mechanism Interrogation Plate (MIPE) small molecule collections of approved and investigational compounds against these cell lines; and measured metabolically active cells after 48 hours of compound treatment as a proxy for cell viability.
# Assay Submitter: Nathalia J. Martinez, National Center for Advancing Translational Sciences, National Institutes of Health, Rockville, MD, USA; email: natalia.martinez@nih.gov
# [1] Shen, M et al. Quantitative high-throughput phenotypic screening of pediatric cancer cell lines identifies multiple opportunities for drug repurposing. Oncotarget 2017 Dec 19;9(4):4758-4772. PMID 29435139.
# The cells were obtained from University of North Carolina (UNC), Pediatric Preclinical Testing Program (PPT), and Coriell Institute (CI).
# qHTS cell viability assay:
# Cells were assayed in growth media at a density of 500-1,000 cells/well. Five microliters of cells were dispensed into 1,536-well, white, solid-bottom, TC-treated plates (Greiner Bio One) using a multidrop dispenser and incubated at 37 degrees C, 5% CO2, under a humidified atmosphere for 5 hours. Twenty-three nanoliters of compounds and controls (neutral control DMSO or positive control bortezomib at final concentration of 2.3 µM) were subsequently transferred by Kalypsys pintool. For primary screens, the MIPE collection was tested at 11-point dilutions (final concentrations range from 0.78 nM to 46 µM) and the NPC collection at 8-point dilutions (final concentrations range from 0.59 nM to 46 µM). Compounds tested in follow-up screens were assayed at 11-point dilutions. Cells were incubated for 48 hours, followed by addition of 3 µL of CellTiter-Glo (Promega). After a 15 min incubation at room temperature, samples were analyzed for luminescence intensity using a ViewLux High-throughput CCD imager equipped with clear filters.
# Potency is read from the fitted curve at half-maximal effect.
SMILES,"activity, negative = cytotoxic",Potency
CCCCC(CC)CNC(=O)CC(C)OC(=O)CCC(=O)O (centres undefined),5.46%,
CCc1cc2cc(OC)c(OC)cc2c(Cc2ccccc2)n1,-4.54%,
CN(C)CCN(Cc1ccsc1)c1ccccn1,-0.955%,
N=C(N)c1ccc(OCCCOc2ccc(C(=N)N)cc2)cc1,0.972%,
Cc1nc(N)nc(N)c1-c1ccc(Cl)c(Cl)c1,8.43%,
CCC(=O)O[C@]1(C(=O)COC)[C@@H](C)C[C@H]2[C@@H]3CCC4=CC(=O)C=C[C@]4(C)C3(F)[C@@H](O)C[C@@]21C (some centres undefined),9.84%,
C[C@H]1C[C@@H]2[C@H]([C@@H](O)C[C@@]3(C)[C@H]2CC[C@]3(O)C(=O)CO)[C@@]2(C)C=CC(=O)C=C12,-11.2%,
CCN(CC)CC(=O)OCC(=O)[C@@]1(O)CC[C@H]2[C@@H]3CCC4=CC(=O)CC[C@]4(C)[C@H]3[C@@H](O)C[C@@]21C,2.61%,
CC(=O)OCC(=O)[C@@]1(O)CCC2C3CCC4=CC(=O)CC[C@]4(C)C3[C@@H](O)C[C@@]21C (some centres undefined),-15.6%,
CCCC(=O)O[C@]1(C(=O)COC(=O)CC)CC[C@H]2[C@@H]3CCC4=CC(=O)CC[C@]4(C)[C@H]3[C@@H](O)C[C@@]21C,11.3%,
COc1c(C)c2c(c(O)c1C/C=C(\C)CCC(=O)OCCN1CCOCC1)C(=O)OC2,14.5%,
CO[C@@H]1[C@@H](OC)[C@H](C)[C@@](O)(CC(=O)O)O[C@H]1[C@H](C)[C@H]1O[C@@]2(CC[C@@](C)([C@H]3CC[C@@](C)([C@@H]4O[C@@H]([C@H]5O[C@](C)(O)[C@H](C)C[C@@H]5C)C[C@@H]4OC4C[C@H](OC)[C@@H](OC)[C@H](C)O4)O3)O2)C[C@H](O)[C@H]1C (some centres undefined),,8.27 µM (active)
CC(=O)OCC(=O)[C@@]1(O)[C@H](OC(C)=O)C[C@H]2[C@@H]3CCC4=CC(=O)C=C[C@]4(C)[C@@]3(F)[C@@H](O)C[C@@]21C,1.52%,
COc1cc(/C=C/C(N)=O)cc(OC)c1OC,0.782%,
C[C@]12CCC(=O)C=C1CC[C@@H]1[C@@H]2[C@@H](O)C[C@@]2(C)[C@H]1CC[C@]2(O)C(=O)COC(=O)CCC(=O)O,4.44%,
CCC1(c2cnc[nH]2)Cc2ccccc2C1,2.41%,
CC(C)(C)CC(=O)OCC(=O)[C@@]1(O)CC[C@H]2[C@@H]3CCC4=CC(=O)C=C[C@]4(C)[C@H]3[C@@H](O)C[C@@]21C,3.49%,
O=c1[nH]sc2cc(Cl)ccc12,5.38%,
Cc1ccc(C(=O)Oc2ccc(C(O)CNC(C)(C)C)cc2OC(=O)c2ccc(C)cc2)cc1 (centres undefined),-1.58%,
CC(=O)O[C@@H]1C(=O)O[C@@H]2[C@H]1OC(=O)[C@@H]2OC(C)=O,3.18%,
CCC1=C[C@@H]2CN(C1)Cc1c([nH]c3ccccc13)[C@@](C(=O)OC)(c1cc3c(cc1OC)N(C)[C@H]1[C@@](O)(C(=O)OC)[C@H](OC(C)=O)[C@]4(CC)C=CCN5CC[C@]31[C@@H]54)C2,-19.5%,
Cc1cc(OCCOCC[N+](C)(C)Cc2ccccc2)ccc1C(C)(C)CC(C)(C)C,,20.8 µM (active)
CCOC(=O)O[C@]1(C(=O)OCCl)CC[C@H]2[C@@H]3CCC4=CC(=O)C=C[C@]4(C)[C@H]3[C@@H](O)C[C@@]21C,12.3%,
CC(=O)[C@@]1(O)CC[C@H]2[C@@H]3C[C@H](C)C4=CC(=O)CC[C@]4(C)[C@H]3CC[C@@]21C,-0.814%,
